# Screening data: PubChem BioAssay, National Center for Advancing Translational Sciences (NCATS)
# ELG1 repair inh – inhibitors of ELG1-dependent DNA repair in HEK293T cells | Potency, µM (doses to about 46.1 µM), for inactives: top-dose activity change, negative = inhibition, actives largely listed as inhibitors | 330,000 tested, 2.3% active | HEK293T ELG1-luciferase reporter, luminescence, 16 h; DNA damage induced by 5-fluorouridine | AID 504467; further: nearly all actives have a fitted effect of over 55% in size
#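 In this reporter screen, reduction of luminescence relative to DMSO vehicle indicated activity. Compounds and 5-fluorouridine were added together to 2,000 cells per well, incubated for 16 hr at 37 °C, then developed with ONE-Glo.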
# TDP1 cell noCPT – qHTS for Inhibitors of human tyrosyl-DNA phosphodiesterase 1 (TDP1): qHTS in cells in absence of CPT | DT40 Tdp1-/- hTDP1 cells, no CPT, ATP luminescence, 48 h | Potency, µM (doses to about 46.2 µM), without a hit: at the top dose activity change, negative = growth inhibition, actives largely listed as inhibitors | 420,000 tested, 15% active | AID 686978, 2013; further: nearly all actives have a fitted effect of over 55% in size
#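 DT40 Tdp1-/-;hTDP1 cells, no CPT (DMSO vehicle only), 400 cells/well; compounds pin-transferred; ≥48 hr, 37 °C; CellTiter-Glo 30 min RT dark, luminescence read.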
# ALOX12 inh – inhibitors of human 12S-lipoxygenase ALOX12 | P18054 | 580,000 tested, 1.1% active | Potency, µM (top dose mostly 108 µM), for inactives: top-dose activity change, negative = inhibition, usual class: inhibitors | purified 12hLO, xylenol orange hydroperoxide absorbance
#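 Hydroperoxide product was detected by ferrous iron/xylenol orange as the 573 to 405 nm absorbance ratio. Arachidonic acid at 40 uM (final) was turned over for 30 min at room temperature by 150 nM human 12hLO, pH 7.0 Hepes buffer, after 15 min compound preincubation.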
# VP16 counter – inhibits Gal4-VP16 luciferase reporter, ROR gamma counter-screen; Drosophila S2 Gal4-VP16 UAS-luciferase, luminescence, 20 h; Potency, µM (titrated, usually from 53.6 µM), for inactives: at the top dose activity, negative = inhibition, usual class: inhibitors; 310,000 tested, 3.5% active; AID 2546;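 further: Gal4-VP16 expression switched on by copper sulfate through the metallothionein promoter; nearly all actives have a fitted effect of over 50% in size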
# RORg inh – blocks mouse ROR gamma transcriptional activity; P51450; Drosophila S2 Gal4-RORgamma UAS-luciferase reporter, 20 h; Potency, µM (titrated, usually from 53.6 µM), for the others: at the top dose activity change, negative = inhibition, actives largely listed as inhibitors; 310,000 tested, 5.4% active; AID 2551; further: nearly all actives have a fitted effect of over 60% in size
# Target sequence (P51450 whole entry, looked up, the tested form may be a part): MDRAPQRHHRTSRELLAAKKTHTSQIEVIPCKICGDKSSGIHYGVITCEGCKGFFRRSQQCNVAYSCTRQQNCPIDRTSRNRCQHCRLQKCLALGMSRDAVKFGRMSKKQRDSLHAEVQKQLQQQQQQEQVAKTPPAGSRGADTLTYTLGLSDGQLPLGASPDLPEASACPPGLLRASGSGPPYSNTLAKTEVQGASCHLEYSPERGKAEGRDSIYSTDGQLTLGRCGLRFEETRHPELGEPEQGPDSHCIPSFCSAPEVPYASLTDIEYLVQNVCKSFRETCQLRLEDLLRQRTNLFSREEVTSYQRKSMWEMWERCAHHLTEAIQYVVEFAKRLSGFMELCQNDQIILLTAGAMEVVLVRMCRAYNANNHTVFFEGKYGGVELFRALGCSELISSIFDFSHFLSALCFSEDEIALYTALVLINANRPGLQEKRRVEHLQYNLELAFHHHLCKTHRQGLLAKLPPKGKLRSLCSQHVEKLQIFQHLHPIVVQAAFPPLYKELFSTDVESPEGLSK
#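 Luciferase reporter read in Schneider cells carrying Gal4-RORγ (mouse) and UAS-Photinus luciferase; cells given compound 1 h before 700 uM copper sulfate induction, then incubated 20 h at ambient temperature.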
# DT40 TDP1 CPT – DT40-hTDP1 cell growth loss with CPT; chicken DT40 Tdp1-/-;hTDP1 cells + 20 nM CPT, ATP luminescence, 48 h; 420,000 tested, 12% active; AID 686979; Potency, µM (highest dose often 46.2 µM), inactives show at the top dose activity change, negative = growth inhibition, most hits filed as inhibitors; further: nearly all actives have a fitted effect of over 55% in size
#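 Chicken DT40 Tdp1-/- cells stably complemented with human TDP1 were seeded at 400 cells/well in medium containing 20 nM camptothecin, exposed to pin-transferred compounds, and grown at 37 °C for at least 48 hr. Viability was read as ATP luminescence.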
# Active calls of the source: *; ? = inconclusive; . = no result shown; [ ] = another dose, or the depositor's remark. Compounds with a hit are over-represented: about 15% of the library has one in this group of screens. The call rests on the fitted dose curve; in most records, active means well fitted curve in the direction sought with a large enough effect; inconclusive means small, poorly fitted or top-dose-only effect, or another doubt; inactive means no such curve, though single readings can be large; an effect the other way counts as inactive or inconclusive. On the % scale 0 is the no-effect control and ±100 the full control effect; potency means the concentration at half of the fitted maximal effect.
SMILES,ELG1 repair inh,TDP1 cell noCPT,ALOX12 inh,VP16 counter,RORg inh,DT40 TDP1 CPT
COc1ccccc1Nc1ncnc2c1cnn2-c1cccc(Cl)c1,.,.,3%,.,.,.
CC(C)(C)C(=O)N1CCN(c2nc3c(F)cccc3s2)CC1,.,16µM*,-26%,.,.,16µM*
CCN1C(=O)c2ccccc2S(=O)c2ccc(C(=O)NCc3ccccc3OC)cc21 (configuration not stated),.,23µM*,-23%,.,.,?
O=C(NCCC1CCCCN1S(=O)(=O)c1cccs1)C(=O)Nc1cccc(F)c1 (configuration not stated),-19%,15µM*,-10%,.,.,23µM*
Cc1nc2sc3c(c2c2nc(C(=O)NCCN(C)C)nn12)CCC3,.,.,6%,.,.,.
CNC(=O)/C=C/c1ccc([N+](=O)[O-])cc1,.,.,4%,.,.,.
Cc1ccc(-c2cc(-c3ccccc3[N+](=O)[O-])[nH]n2)c(O)c1,?,?,?,?,18µM*,?
CCCCCn1cc2c(c1-c1ccccc1Br)c(=O)n(C)c(=O)n2C,.,12µM*,?,.,.,12µM*
COc1cccc([S+](=O)([O-])N2CCn3ncc(C(=O)N4CCOCC4)c3C2)c1,.,.,31%,.,.,.
COc1ccc(S(=O)(=O)N2CCc3ccccc32)cc1C(=O)N1CCN(c2ncccn2)CC1,.,.,40µM*,.,.,.
Oc1ccc(/C=N/n2c(COc3ccccc3)n[nH]c2=S)cc1O,-18%,?,0%,-4%,-28%,?
C/C(=N\NC(=S)NCc1ccccc1)c1ccccc1F,-27%,?,35µM*,-9%,1.3µM*,-3%
COc1ccc(C(=O)n2c(-c3ccco3)nc3ccccc32)cc1,?,4.1µM*,-16%[57.4 µM],-3%,-31%,6.5µM*
O=C1CC(NNc2ccccc2)C(=O)N1c1ccc(N2CCCCC2)cc1 (configuration not stated),15%,?,6.3µM*,-12%,21%,?
O=C(Nc1cccc(Cl)c1)N1CCCC1,18%,26µM*,3%,-2%,19%,16µM*
COc1ccc2cc(C(=O)Nc3ccc(Nc4ccccc4)cc3)[nH]c2c1,.,.,13%,.,.,.
O=C(N[C@H]1CCN2C(=O)c3cc(-c4ccsc4)ccc3NC(=O)[C@H]12)c1cnccn1,.,.,7%[176 µM],.,.,.
Cn1c(=O)c2ccccc2n2c(CCl)nnc12,-3%,15µM*,-9%,0%,-22%,12µM*
O=[N+]([O-])c1cccc(C=NNc2ccc3ccccc3n2)c1O,.,5.8µM*,?,.,.,5.2µM*
CC1=C(C(=O)N2CCOCC2)CC(CC(=O)NC2CCCC2)C(=O)N1Cc1ccccc1 (configuration not stated),.,-11%,-12%,.,.,6%
Cn1c(=O)c2c(nc(CN3CCCCC3)n2CCCO)n(C)c1=O,.,.,-36%,.,.,.
Cc1cc(Nc2ccc3c(c2)OCCO3)c2cc(Cl)ccc2n1,?,15µM*,-16%,-7%,-41%,?
O=C(CNC(=O)c1nc[nH]c1C(=O)NCc1ccccc1)OCc1ccccc1,-20%,?,8%,?,11µM*,?
O=C(c1ccc(Cl)cc1)N1CCC2CC1c1cc(-c3ccccc3)ccc12 (configuration not stated),.,-23%,-14%,.,.,16µM*
COC(=O)Cn1c(=NC(=O)c2cc(-c3cccs3)nc3ccccc23)sc2cc(S(N)(=O)=O)ccc21,9.2µM*,9.2µM*,-26%,?,-19%,?
SMILES,ELG1 repair inh,TDP1 cell noCPT,ALOX12 inh,VP16 counter,RORg inh,DT40 TDP1 CPT
CCCCc1ncc[nH]1,.,.,-13%[22.9 µM],.,.,.
COc1ccc(C2CCCN2C(=S)Nc2cccc(Cl)c2)cc1OC (configuration not stated),?,?,-7%,1%,?,-15%
N#C/C(=C\c1cccnc1)C(=O)NC1CCCC1,.,.,-23%,.,.,.
O=C(N/N=C/c1ccc(-c2cccc([N+](=O)[O-])c2)o1)[C@H]1C[C@@H]1c1ccccc1,?,16µM*,-20%,1%,21%,29µM*
c1ccc(-n2nccc2CN2CCC3(CCNCC3)C2)cc1,.,.,34%,.,.,.
CCOC(=O)C1=C(C)NC2=C(C(=O)c3ccccc32)C1c1ccc([N+](=O)[O-])o1 (configuration not stated),?,16µM*,28µM*,5%,6%,23µM*
CC(C)N1CCN(Cc2ccc(-c3ccccc3)cc2)CC1CCO (configuration not stated),-5%,?,-22%,-1%,-26%,2%
COCCCNc1oc(-c2ccccc2)nc1C#N,.,.,-8%,.,.,.
CCOc1ccc2c(c1)OC(c1ccc(C)cc1)(C(F)(F)F)NC2=O (configuration not stated),?,1.3µM*,-28%,-8%,10%,1.5µM*
O=C1[C@H]2CN(Cc3cc(Br)ccc3F)C[C@H]2C(=O)N1CCc1ccccc1,.,.,1%,.,.,.
COc1ccc(/C=N/NC(=O)c2nc(-c3ccccc3)n(-c3ccccc3)n2)c(O)c1,-16%,16µM*,7%,6.3µM*,2.2µM*,?
Cc1cc(Br)ccc1NC(=O)Cn1nc2c(cc1=O)CCCCC2,.,.,81%,.,.,.
O=C(Nc1cccnc1)C(Cc1ccccc1)n1cccc1 (configuration not stated),0%,-15%,19%,1%,1%,?
